In ChEMBL document CHEMBL1961873, “Compounds: GSK PKIS; Assays: Nanosyn kinase panel” (2012):
Where “and” joins values, the source holds several entries; their conditions need not be identical. Identical values can stand only once.

Assays:
[1] = target: Mast/stem cell growth factor receptor Kit (Homo sapiens) (UniProt P10721); settings: at 1 µM
[2] = test system: Mast/stem cell growth factor receptor Kit (Homo sapiens), P10721 [D816V]; settings: at 0.1 µM
[3] = test system: Mast/stem cell growth factor receptor Kit (Homo sapiens), P10721 [D816V]; settings: at 1 µM
[4] = test system: Mast/stem cell growth factor receptor Kit (Homo sapiens), P10721 [T670I]; settings: at 0.1 µM
Sequence of Mast/stem cell growth factor receptor Kit (Homo sapiens), P10721 [T670I] (P10721 whole entry T670I): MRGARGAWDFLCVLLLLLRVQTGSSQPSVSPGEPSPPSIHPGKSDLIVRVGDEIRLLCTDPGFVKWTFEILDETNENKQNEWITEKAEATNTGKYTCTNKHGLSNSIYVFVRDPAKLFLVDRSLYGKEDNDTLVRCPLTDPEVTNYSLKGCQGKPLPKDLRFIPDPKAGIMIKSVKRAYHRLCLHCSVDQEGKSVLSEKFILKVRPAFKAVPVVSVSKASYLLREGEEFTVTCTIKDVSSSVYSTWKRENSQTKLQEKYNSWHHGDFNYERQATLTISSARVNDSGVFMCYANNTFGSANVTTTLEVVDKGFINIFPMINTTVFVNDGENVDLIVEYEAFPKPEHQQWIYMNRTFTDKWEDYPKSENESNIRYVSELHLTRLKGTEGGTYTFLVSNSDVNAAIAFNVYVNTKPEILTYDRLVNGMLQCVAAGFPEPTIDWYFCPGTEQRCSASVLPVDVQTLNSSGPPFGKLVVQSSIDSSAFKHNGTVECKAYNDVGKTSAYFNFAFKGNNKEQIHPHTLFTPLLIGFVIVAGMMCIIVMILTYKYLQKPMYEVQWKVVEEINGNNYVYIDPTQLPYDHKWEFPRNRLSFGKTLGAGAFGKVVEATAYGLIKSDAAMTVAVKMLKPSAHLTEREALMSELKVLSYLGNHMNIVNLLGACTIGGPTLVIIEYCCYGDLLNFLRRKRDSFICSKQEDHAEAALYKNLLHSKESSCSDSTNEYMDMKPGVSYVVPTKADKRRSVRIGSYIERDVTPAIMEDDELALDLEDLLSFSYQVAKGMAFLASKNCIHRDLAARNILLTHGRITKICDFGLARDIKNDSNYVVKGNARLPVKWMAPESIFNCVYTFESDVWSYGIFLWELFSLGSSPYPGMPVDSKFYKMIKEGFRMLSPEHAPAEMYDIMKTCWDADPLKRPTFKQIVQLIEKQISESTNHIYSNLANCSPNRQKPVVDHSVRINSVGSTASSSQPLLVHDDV

[5] = test system: Mast/stem cell growth factor receptor Kit (Homo sapiens), P10721 [T670I]; settings: at 1 µM
[6] = test system: Mast/stem cell growth factor receptor Kit (Homo sapiens), P10721 [V560G]; settings: at 0.1 µM
Sequence of Mast/stem cell growth factor receptor Kit (Homo sapiens), P10721 [V560G] (P10721 whole entry V560G): as the sequence (P10721 whole entry T670I) above, with V560G, I670T counted along it

[7] = test system: Mast/stem cell growth factor receptor Kit (Homo sapiens), P10721 [V560G]; settings: at 1 µM
[8] = target: Tyrosine-protein kinase Lck (Homo sapiens) (UniProt P06239); settings: at 0.1 µM
Sequence of Tyrosine-protein kinase Lck (Homo sapiens) (P06239 2-509 limits assumed): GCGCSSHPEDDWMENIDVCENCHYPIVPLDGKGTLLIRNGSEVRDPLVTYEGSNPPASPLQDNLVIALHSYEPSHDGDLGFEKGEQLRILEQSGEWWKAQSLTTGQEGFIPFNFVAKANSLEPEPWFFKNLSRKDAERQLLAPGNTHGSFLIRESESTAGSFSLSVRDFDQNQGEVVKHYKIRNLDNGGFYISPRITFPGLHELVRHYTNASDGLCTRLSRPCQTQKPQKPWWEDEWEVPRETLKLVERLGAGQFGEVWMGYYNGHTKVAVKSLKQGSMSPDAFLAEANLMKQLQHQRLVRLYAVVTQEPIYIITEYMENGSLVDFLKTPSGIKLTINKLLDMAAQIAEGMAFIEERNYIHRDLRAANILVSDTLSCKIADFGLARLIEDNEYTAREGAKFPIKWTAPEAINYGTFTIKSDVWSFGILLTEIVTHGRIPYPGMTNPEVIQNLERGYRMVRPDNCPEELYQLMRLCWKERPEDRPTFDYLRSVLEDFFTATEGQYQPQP

[9] = target: Tyrosine-protein kinase Lck (Homo sapiens) (UniProt P06239); settings: at 1 µM
[10] = target: Leukocyte tyrosine kinase receptor (Homo sapiens) (UniProt P29376); settings: at 0.1 µM
Sequence of Leukocyte tyrosine kinase receptor (Homo sapiens) (P29376 whole entry): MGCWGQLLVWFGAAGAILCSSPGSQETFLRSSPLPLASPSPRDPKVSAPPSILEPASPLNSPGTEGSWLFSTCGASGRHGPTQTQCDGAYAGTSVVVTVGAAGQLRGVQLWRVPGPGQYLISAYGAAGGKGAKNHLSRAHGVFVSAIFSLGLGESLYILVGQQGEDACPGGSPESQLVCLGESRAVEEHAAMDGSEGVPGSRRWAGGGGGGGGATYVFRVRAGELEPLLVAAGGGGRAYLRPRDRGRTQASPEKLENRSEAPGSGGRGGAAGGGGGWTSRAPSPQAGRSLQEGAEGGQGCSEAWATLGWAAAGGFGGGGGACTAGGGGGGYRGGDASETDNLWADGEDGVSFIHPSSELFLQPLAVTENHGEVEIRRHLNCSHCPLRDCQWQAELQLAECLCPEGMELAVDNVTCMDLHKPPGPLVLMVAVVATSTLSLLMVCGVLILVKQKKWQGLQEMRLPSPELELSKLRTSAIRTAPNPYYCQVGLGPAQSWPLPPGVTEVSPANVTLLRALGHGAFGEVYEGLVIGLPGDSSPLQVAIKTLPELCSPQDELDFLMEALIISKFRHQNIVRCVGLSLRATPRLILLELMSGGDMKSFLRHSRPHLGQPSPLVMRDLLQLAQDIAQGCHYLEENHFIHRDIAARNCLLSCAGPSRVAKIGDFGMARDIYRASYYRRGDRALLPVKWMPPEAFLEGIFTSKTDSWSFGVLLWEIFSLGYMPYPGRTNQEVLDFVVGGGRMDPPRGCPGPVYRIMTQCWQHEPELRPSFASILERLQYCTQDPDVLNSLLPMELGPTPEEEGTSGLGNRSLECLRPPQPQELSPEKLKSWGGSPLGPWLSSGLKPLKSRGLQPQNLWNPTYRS

Sequence of Mast/stem cell growth factor receptor Kit (Homo sapiens), P10721 [D816V] (P10721 whole entry D816V): as the sequence (P10721 whole entry T670I) above, with I670T, D816V counted along it
Sequence of Mast/stem cell growth factor receptor Kit (Homo sapiens) (P10721 whole entry): as the sequence (P10721 whole entry T670I) above, with I670T counted along it

Row | Structure (SMILES) | inhibition [1] | inhibition [2] | inhibition [3] | inhibition [4] | inhibition [5] | inhibition [6] | inhibition [7] | inhibition [8] | inhibition [9] | inhibition [10]
1 | Fc1cccc(COc2ccc(Nc3ncncc3C#Cc3ccccc3)cc2Cl)c1 | 7.97% | 9.06% | 7.92% | 3.83% | 6.38% | -1.39% | -0.04% | 1.72% | 2% | 4.37%
2 | CC(C)c1ccc(-c2cc(-c3c[nH]nc3-c3ccccn3)ccn2)cc1 | 2.85% | 0.06% | 3.83% | 1.04% | 1.23% | -0.59% | 3.5% | 1.31% | -0.13% | 1.24%
3 | OCCCNc1nccc(-c2c(-c3ccc(F)cc3)nn3cc(C(F)(F)F)ccc23)n1 | 8.99% | 1.58% | 0.33% | -0.18% | 0.98% | -1.46% | -0.39% | 1.91% | 5.83% | 3.02%
4 | Cn1c(-c2nonc2N)nc2cnccc21 | 5.33% | 1.72% | 2.94% | 2.83% | 2.49% | -0.55% | -0.31% | 2.46% | 3.49% | 2.56%
5 | CCOc1ccc2c(-c3ccnc(Nc4cc(OC)cc(C(F)(F)F)c4)n3)cnn2n1 | 56.5% | -2.22% | 2.86% | 1.55% | 14.5% | 2.02% | 5.97% | 1.12% | 4.52% | 0.61%
6 | COc1cccc(Nc2nccc(-c3cnn4ncccc34)n2)c1 | 99.3% | -1.05% | 4.28% | 60.9% | 95.3% | 40.2% | 78.3% | 3.11% | 11.2% | 4.15%
7 | COC(=O)Nc1nc2ccc(Oc3ccc(NC(=O)Nc4cc(C(F)(F)F)ccc4F)cc3)cc2s1 | 73.9% | -1.16% | -0.29% | 14.4% | 46.7% | 19.8% | 73.7% | 15.2% | 47.1% | 1.83%
8 | c1ccc(-c2n[nH]cc2-c2ccnc(-c3ccc(OCCn4ccnc4)cc3)c2)nc1 | 11.4% | 3.19% | 19.5% | 1.86% | 3.3% | 1.49% | 4.59% | 0.89% | 12.7% | 0.8%
9 | NC(=O)c1ccc2c(-c3ccnc(NCCCO)n3)c(-c3ccc(F)cc3)nn2c1 | 25.4% | 8.24% | 1.86% | 4.73% | 2.71% | -0.84% | 0.77% | 2.46% | 8.13% | 4.67%
10 | O=C1Nc2ccccc2/C1=C1\CCc2cc(O)ccc21 | 93.7% | 4.08% | 1.34% | 39.3% | 88.1% | 6.44% | 41.6% | 3.68% | 8.53% | 7.84%
11 | Nc1nccc(-c2c(-c3ccc(F)cc3)ncn2C2CCNCC2)n1 | -2.8% and 0.85% | 13% and -2.76% | 1.63% and 3.54% | -2.81% and 0.49% | -3.42% and -0.01% | 1.31% and 1.87% | 3.68% and 1.62% | 1.27% and 4.01% | 14.3% and 17.1% | -2.04% and 0.7%
12 | CCS(=O)(=O)c1ccc(OC)c(Nc2ncc(-c3cccc(C(C)=O)c3)o2)c1 | 71.4% | 5.74% | 12.1% | -0.79% | 10.7% | 3.47% | 13% | 2.7% | 25.4% | 2.87%
13 | Cc1ccc(-c2cc3c(NC(=O)C4CC4)ncnc3o2)cc1 | 32.2% | 4.08% | 5.68% | 4.38% | 8.01% | -2.51% | 0.4% | 2.92% | 11.2% | 4.28%
14 | Fc1ccc(Nc2nccc(-c3c(-c4ccc(C(F)(F)F)cc4)nn4ncccc34)n2)cc1F | 4.68% | 2.15% | 2.45% | 0.78% | 2.14% | -1.76% | 1.06% | 3.17% | 0.53% | 2.82%
15 | CS(=O)(=O)CCNCc1ccc(-c2ccc3ncnc(Nc4ccc(OCc5cccc(C(F)(F)F)c5)cc4)c3c2)o1 | 11.4% | 2.25% | 0.02% | 5.03% | 5.44% | -4.38% | -2.24% | 3.86% | 7.98% | 5.96%
16 | Nc1ncnc2occ(-c3ccc(NC(=O)Nc4cc(C(F)(F)F)ccc4F)cc3)c12 | 102% and 99.8% | 2.13% and -0.16% | 3.55% and 0.01% | 64.5% and 57% | 85.6% and 96% | 70.7% and 81.8% | 78.7% and 97.7% | 10.9% and 3.28% | – | 7.84% and 2.37%

Row | Structure (SMILES) | inhibition [1] | inhibition [2] | inhibition [3] | inhibition [4] | inhibition [5] | inhibition [6] | inhibition [7] | inhibition [8] | inhibition [9] | inhibition [10]
17 | COc1cc(Nc2ncc(-c3ccccc3)o2)cc(OC)c1 | 97.2% | 3.13% | 2.77% | 21.6% | 81.7% | 33.6% | 83.5% | 2.6% | 14.5% | 4.67%
18 | COc1ccccc1-c1cc(/C=C2\C(=O)Nc3ncc(Br)cc32)cc(Br)c1O | 27.9% | 4.84% | 1.87% | 3.92% | 3.21% | 1.58% | 4.31% | 2.46% | 8.22% | 3.94%
19 | c1cnn2ncc(-c3ccnc(NCCCN4CCOCC4)n3)c2c1 | 5.88% | 6.89% | 4.06% | 9.96% | 3.97% | -0.98% | -1.13% | 1.55% | 1.64% | 2.87%
20 | CN(C)CCNC(=O)Nc1ccc(N(C)c2ccnc(Nc3ccc(CS(C)(=O)=O)cc3)n2)cc1 | 57.6% | 3.66% | 3.76% | 4.26% | 6.89% | 11.7% | 54.1% | 3.05% | 8.53% | 3.62%
21 | CN1CCN(Cc2ccc(-c3cc4ncnc(Nc5ccc(OCc6cccc(F)c6)c(Cl)c5)c4s3)o2)CC1 | 11.5% and 12.7% | 3.79% and 5.98% | 5.98% and 4.53% | 2.89% and 2.77% | 2.77% and 5.27% | -1.59% and -3.38% | 2.22% and 1.14% | 4.76% and 7.19% | 22.2% and 27.2% | 3.61% and 4.17%
22 | N#Cc1ccc2c(-c3ccnc(NC4CC4)n3)c(-c3ccc(F)cc3)nn2c1 | 20.2% | -1.04% | 2.35% | 1.28% | 0.73% | 0.24% | 1.17% | 1.08% | 0.11% | 1.05%
23 | Cc1nnc(-c2cccc(-c3ccc(C(=O)NCC4CC4)cc3)c2)o1 | 9.77% | 1.04% | 7.79% | 5.46% | 5.66% | 0.29% | 2.8% | 2.77% | 2.64% | 4.15%
24 | CCN1CCC(C(=O)Nc2n[nH]c3nnc(-c4cccc(F)c4F)cc23)CC1 | 2.87% | -0.19% | -1.53% | 3.1% | -0.26% | 0.02% | 3.46% | -0.07% | 2.23% | -0.09%
25 | O=C(O[C@H]1CN[C@H](C#Cc2cc3ncnc(Nc4ccc5c(ccn5Cc5cc(F)ccc5F)c4)c3s2)C1)N1CCOCC1 | 2.34% | 3.87% | 3.82% | 3.88% | 2.88% | -0.88% | -2.32% | 2.27% | 4.87% | 5.27%
26 | NS(=O)(=O)c1ccc(N/N=C2\C(=O)Nc3cccc(CCc4ccncc4)c32)cc1 | 63.7% | 2.92% | 5.18% | 6.45% | 15% | 4.31% | 14.1% | 2.22% | 5.75% | 1.69%
27 | O=C(O[C@H]1CN[C@H](C#Cc2cc3ncnc(Nc4ccc5c(cnn5Cc5ccccc5)c4)c3s2)C1)N1CCOCC1 | 0.9% | -4.43% | -0.62% | -1.83% | -1.48% | -1.18% | -0.48% | 0.34% | 6.67% | 0.04%
28 | CS(=O)(=O)Nc1ccc(-c2ccc3c(NC(=O)C4CC4)n[nH]c3c2)cc1 | 6.32% | 2.91% | 2.86% | 1.55% | 1.56% | 0.02% | 0.94% | 2.88% | 8.63% | 4.21%
29 | Cc1c2ccc(N(C)c3ccnc(Nc4cccc(S(N)(=O)=O)c4)n3)cc2nn1C | 98% | 2.85% | 5.89% | 22% | 81.1% | 69.9% | 80.3% | 20.3% | 66.6% | 4.98%
30 | FC(F)(F)CNc1nccc(-c2cnn3ncccc23)n1 | 3.6% | 0.88% | 2.79% | 0.67% | 0.91% | -2.94% | 0.4% | 1.7% | 3.74% | 2.72%
31 | O=C(O[C@H]1CN[C@H](C#Cc2cc3ncnc(Nc4ccc(OCc5cccc(F)c5)c(Cl)c4)c3s2)C1)N1CCOCC1 | 6.15% | 7.97% | 7.17% | 4.04% | 5.91% | -2.49% | -1.75% | 1.76% | 1.88% | 4.09%
